Source: PubChem BioAssay
KAT2A inh: qHTS Assay for Inhibitors of GCN5L2 | Histone acetyltransferase KAT2A (Homo sapiens), Q92830 | GCN5L2 HAT assay, ThioGlo1 CoA-SH fluorescence | Potency, µM (top dose mostly 58.9 µM), without a hit: top-dose activity change, negative = inhibition, usual class: inhibitors | 390,000 compounds, 0.21% hits | AID 504327, 2011
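qHTS, 1536-well. 20nM enzyme, pH 7.5 HEPES/EDTA/Tween-20 buffer; 15 min compound preinc., RT. Start: 75uM H3(1-25), 70uM AcCoA, 50uM ThioGlo1. Read Ex340/Em540 at t=0 (autofluorescence flag) and t=20 min.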
TDP1 cell CPT: qHTS for Inhibitors of human tyrosyl-DNA phosphodiesterase 1 (TDP1): qHTS in cells in presence of CPT. AID 686979, 2013. chicken DT40 Tdp1-/-;hTDP1 cells + 20 nM CPT, ATP luminescence, 48 h. 420,000 compounds, 12% hits. Potency, µM (series often up to 46.2 µM), without a hit: top-dose activity change, negative = growth inhibition, hits mostly inhibitors; note: nearly all actives have a fitted effect of over 55% in size
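Chicken DT40 Tdp1-/- cells stably complemented with human TDP1 were seeded at 400 cells/well in medium containing 20 nM camptothecin, exposed to pin-transferred compounds, and grown at 37 °C for at least 48 hr. Viability was read as ATP luminescence.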
TDP1 inh: qHTS Assay for Inhibitors of Tyrosyl-DNA Phosphodiesterase (TDP1) | Tyrosyl-DNA phosphodiesterase 1 (Homo sapiens), Q9NUW8 | recombinant TDP1, AlphaScreen DNA substrate cleavage | 350,000 compounds, 0.28% hits | Potency, µM (highest dose often 130 µM), for inactives: at the highest dose activity change, negative = inhibition, usual class: inhibitors | AID 485290, 2010; note: nearly all actives have a fitted effect of over 40% in size
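Signal: AlphaScreen proximity between streptavidin donor and anti-FITC acceptor beads on intact substrate. Reaction: Tdp1 1 nM, substrate 15 nM final, 5 min RT after 15 min compound preincubation.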
VDR inh: Inhibitors of the vitamin D receptor (VDR): qHTS. Vitamin D3 receptor (Homo sapiens), P11473. VDR-SRC2-3 peptide fluorescence polarization, 2 h. Potency, µM, without a hit: max response, negative = inhibition, actives largely listed as inhibitors. 400,000 compounds, 0.93% hits. AID 504847, 2011
Target sequence (P11473 whole entry, looked up): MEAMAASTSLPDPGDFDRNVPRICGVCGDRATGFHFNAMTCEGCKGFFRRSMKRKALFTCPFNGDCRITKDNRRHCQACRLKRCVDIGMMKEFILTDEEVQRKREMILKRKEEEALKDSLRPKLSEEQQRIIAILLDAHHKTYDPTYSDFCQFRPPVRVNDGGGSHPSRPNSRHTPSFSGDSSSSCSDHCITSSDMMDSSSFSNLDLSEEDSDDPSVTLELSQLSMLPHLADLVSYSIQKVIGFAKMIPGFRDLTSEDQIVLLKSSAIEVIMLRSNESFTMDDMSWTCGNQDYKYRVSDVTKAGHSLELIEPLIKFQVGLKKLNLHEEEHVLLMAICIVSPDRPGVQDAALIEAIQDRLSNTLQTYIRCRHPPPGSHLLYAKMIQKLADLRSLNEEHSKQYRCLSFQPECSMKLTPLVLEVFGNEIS
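Signal is fluorescence polarization, reporting how far test compounds block the interaction of VDR with the SRC2-3 coregulator peptide after a 2 h room-temperature incubation.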
PLK1 PBD inh: qHTS for Inhibitors of PLK1-PDB (polo-like kinase 1 - polo-box domain): Primary Screen; Potency, µM, inactives show max response, negative = inhibition, hits mostly inhibitors; Serine/threonine-protein kinase PLK1 (Homo sapiens), P53350; 360,000 compounds, 2.8% hits; Plk1 PBD binding of FITC phosphopeptide, fluorescence polarization; note: series mostly up to about 57 µM; nearly all actives have a fitted effect of over 65% in size
TDP1 cell noCPT: qHTS for Inhibitors of human tyrosyl-DNA phosphodiesterase 1 (TDP1): qHTS in cells in absence of CPT; DT40 Tdp1-/- hTDP1 cells, no CPT, ATP luminescence, 48 h; 420,000 compounds, 15% hits; Potency, µM (titrated, usually from 46.2 µM), for the others: at the top dose activity change, negative = growth inhibition, most hits filed as inhibitors; note: nearly all actives have a fitted effect of over 55% in size
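A cellular qHTS used chicken DT40 cells lacking endogenous Tdp1 but carrying stably transfected human TDP1. Compounds were applied without camptothecin, and cell growth kinetics were judged by ATP-dependent luminescence after ≥48 hr.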
An asterisk follows results filed as active; ? = inconclusive; . = not tested or not shown; ! = not confirmed by another sample; [ ] = remark or other dose. In the library only some 18% were active in any assay of this set; here they are far more common. Calls come from the whole dose curve; as a rule, active = well fitted curve in the direction sought with a large enough effect; inconclusive = small, poorly fitted or top-dose-only effect, or another doubt; inactive = no such curve, though single readings can be large; an effect the other way counts as inactive or inconclusive. % is set by controls: 0 for no effect and ±100 for the full control effect; potency is the fitted concentration of half-maximal effect.

SMILES	KAT2A inh	TDP1 cell CPT	TDP1 inh	VDR inh	PLK1 PBD inh	TDP1 cell noCPT
CC(=O)c1c(O)cccc1O	15%	.	-2%	-17%	.	.
COCc1cc(C)nc(OCC(=O)N/N=C/c2ccc(C)cc2)c1C#N	-9%	12µM*	5%	-2%	1%	9.2µM*
COc1ccc(C2C=C(c3ccccc3)Nc3nc(NC(=O)/C=C/c4ccccc4)nn32)cc1 (stereo unspecified)	-2%	9.2µM*	6%	8%	.	7.3µM*
C/C(=N\NC(=O)CSCc1ccc([N+](=O)[O-])cc1)c1ccccc1	-3%	?	7%	-8%	-3%	16µM*
Cc1ccc(N2CC(C(=O)N3CCC4(CC3)CC(=O)c3ccccc3O4)CC2=O)cc1 (stereo unspecified)	-19%	?	1%	3%	3%	23µM*
CCCCOc1ccc(C(=O)NCC(=O)N2CC(C)CC(C)C2)cc1 (stereo unspecified)	-2%	?	1%	4%	1%	?
O=C(Cc1ccc([N+](=O)[O-])cc1)N1N=C(c2ccncc2)CC1(O)C(F)(F)F (stereo unspecified)	0%	21µM*	5%	?	27µM*	?
COc1cc(NC(=O)c2cc3cc4ccc(OC)c(Cl)c4nc3s2)cc(OC)c1	0%	-27%	4%	4%	.	-21%
CCOC(=O)c1sc(N2C(=O)C(O)=C(C(=O)c3ccc(C)o3)C2c2ccc(OC)c(OC)c2)nc1C (stereo unspecified)	?	23µM*	2%	-14%	?	?
Cc1cccc(-c2nc(SCC(=O)Nc3cccc(C(F)(F)F)c3)n3[nH]c(=O)cc3n2)c1	-14%	-5%	.	8%	.	-6%
O=C(NCCC1=CCCCC1)C1CCCN(S(=O)(=O)c2ccc(F)cc2)C1 (stereo unspecified)	1%	12µM*	3%	17%	-3%	21µM*
O=C1OCC/C1=C\NCCCN/C=C1\CCOC1=O	.	-8%	.	.	4%	-17%
FC(F)Oc1ccc(NC(=S)Nn2cnnc2)cc1	-16%	?	3%	?	6.7µM*	?
CCN1/C(=C/C(=O)c2ccco2)Sc2ccccc21	-11%	-19%	0%	20%	?	-5%
CSc1ccccc1NC(=O)CN(C)C(=O)Cc1c[nH]c2ccccc12	0%	-1%	2%	-7%	0%	-24%
COc1ccc(N(C(=O)c2cccc(C)c2)S(=O)(=O)c2ccc(Cl)cc2)cc1	-16%	18µM*	6%[12.3 µM]	1%	.	?
CCC(=O)c1ccc(OC(=O)Cc2ccc(OC)cc2)cc1	1%	5%	1%	16%	-16%	0%
Cc1cc(Sc2ncnc(N)c2[N+](=O)[O-])ncn1	-8%	0.29µM*	.	?	?	0.92µM*
CCNCCC(=O)N1c2ccccc2Sc2ccc(C(F)(F)F)cc21	-3%	?	.	-3%	-24%	-56%
COc1cc(CC(=O)NCCCc2ccccc2)cc(OC)c1OC	-3%	?	4%	0%	-2%	21µM*
COc1ccc2c(c1OC)C(=O)OC2C1c2c(cc3c(c2OC)OCO3)CCN1C (stereo unspecified)	2%	?	5%	-6%	-14%	18µM*!
COc1ccc2c(c1)OC(C)CN(CCNC(=O)c1cc3cc(F)ccc3[nH]1)C2 (stereo unspecified)	.	7%[9.04 µM]	.	.	.	?
COc1cccc([C@@H]2Oc3ccc(OC)cc3C(=O)[C@H]2OC(=O)Nc2ccc(OC(F)F)cc2)c1	.	.	6%	-4%	.	.
COc1ccc(NC(=O)CCSc2nc(-c3ccco3)cc(C(F)(F)F)n2)cc1	1%	-14%	3%	-2%	.	-8%
CC(C)CC1Nc2ncnc(N3CCN(c4ccccn4)CC3)c2N(Cc2ccc(Cl)cc2)C1=O (stereo unspecified)	-10%	?	5%	-7%	-8%	23µM*
SMILES	KAT2A inh	TDP1 cell CPT	TDP1 inh	VDR inh	PLK1 PBD inh	TDP1 cell noCPT
COc1ccccc1C1(O)CCN(CC(=O)Nc2nc(-c3ccccc3)cs2)CC1	-6%	-18%	7%	0%	-3%	?
COc1cc2nc(N(C)C)c(CNC3CCOC(C)(C)C3)cc2c(OC)c1OC (stereo unspecified)	.	-7%[9.04 µM]	.	.	.	-23%
C/C=C/c1ccc(OCCN2CCc3ccccc3C2)c(OC)c1	-1%	?	-3%	-15%	-1%	?
CC(/C=C/c1ccco1)=N\NC(=O)c1cccnc1	-7%[0.501 µM]	-3%	.	-6%	-5%	-3%
Cc1ccc(/C(O)=C2/C(=O)C(=O)N(CC(=O)O)C2c2ccc([N+](=O)[O-])cc2)cc1 (stereo unspecified)	-12%	13%	.	?	-20%	?
COc1ccc(C(=O)C2CCCN(Cc3nc4ccccc4nc3C)C2)cc1OC (stereo unspecified)	-4%	-23%	.	-9%	-8%	?
CC1(C(=O)N2CCCCC2)CCN1C(=O)Cc1ccc(-c2ccccc2)cc1 (stereo unspecified)	.	15µM*	.	.	-11%	?
O=C(O)c1ccc(CSCc2ccccc2Cl)o1	9%	-26%	.	?	21µM*	-23%
Cc1cc(C)n2c(Nc3cccc(C(F)(F)F)c3)c(-c3ccsc3)nc2n1	-8%	16µM*	-8%	-14%	.	16µM*
COc1ccc(Cl)cc1NC(=O)Cn1c(=O)n(CCCC(=O)NCCc2ccc(OC)c(OC)c2)c(=O)c2ccccc21	-1%	15µM*	-3%	-13%	.	8.2µM*
COc1ccc(C(=O)Nc2ccc(N3CCN(C(=O)c4cccs4)CC3)cc2)cc1Br	-5%	21µM*	2%	-4%	-5%	18µM*
